{
  "source": "the supplement of paper PMC8728848",
  "assay_in_all_cases": "glycan array binding signal (z-score within array); higher = stronger binding",
  "details_in_all_cases": "glycan notation: IUPAC condensed, linker removed",
  "key": {"[1]": {"target": "Fuc(a1-2)Gal(b1-3)GalNAc(a1-3)[Fuc(a1-2)]Gal(b1-4)GlcNAc", "summary_of_the_method": "(§1)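 The Consortium for Functional Glycomics database supplied 3228 glycan arrays, of which those lacking an available protein sequence were dropped. The binding signal, a within-array Z-score, was averaged across arrays of the same protein sequence and across linkers. Negative scores can be read as non-binding.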"}, "[2]": {"target": "Fuc(a1-2)Gal(b1-3)GlcNAc(b1-3)[Gal(b1-4)GlcNAc(b1-6)]Gal(b1-4)Glc", "summary_of_the_method": "as §1"}, "[3]": {"target": "Fuc(a1-2)Gal(b1-4)[Fuc(a1-3)]GlcNAc(b1-3)GalNAc", "summary_of_the_method": "as §1"}, "[4]": {"target": "Fuc(a1-2)[Gal(a1-3)]Gal(b1-4)GlcNAc(b1-3)GalNAc", "summary_of_the_method": "as §1"}, "[5]": {"target": "Fuc(a1-2)[GalNAc(a1-3)]Gal(b1-4)GlcNAc(b1-3)GalNAc", "summary_of_the_method": "as §1"}, "[6]": {"target": "Fuc(a1-2)[GalNAc(a1-3)]Gal(b1-4)[Fuc(a1-3)]GlcNAc", "summary_of_the_method": "as §1"}, "[7]": {"target": "Fuc(a1-3)[Gal(b1-4)]GlcNAc(b1-2)Man(a1-3)[Fuc(a1-3)[Gal(b1-4)]GlcNAc(b1-2)Man(a1-6)]Man(b1-4)GlcNAc(b1-4)[Fuc(a1-6)]GlcNAc", "summary_of_the_method": "as §1"}, "[8]": {"target": "Fuc(a1-3)[Gal(b1-4)]GlcNAc(b1-3)Gal(b1-3)[Fuc(a1-4)]GlcNAc", "summary_of_the_method": "as §1"}, "[9]": {"target": "Fuc(a1-3)[Gal3S(b1-4)]GlcNAc", "summary_of_the_method": "as §1"}, "Fuc(a1-4)GlcNAc": {"target": "Fuc(a1-4)GlcNAc", "summary_of_the_method": "as §1"}, "[10]": {"target": "Gal(a1-3)Gal(b1-4)GlcNAc(b1-6)GalNAc", "summary_of_the_method": "as §1"}, "[11]": {"target": "Gal(a1-4)Gal(b1-4)GlcNAc(b1-3)Gal(b1-4)Glc", "summary_of_the_method": "as §1"}, "[12]": {"target": "Gal(b1-3)GlcNAc(b1-2)Man(a1-3)[Gal(b1-3)GlcNAc(b1-2)Man(a1-6)]Man(b1-4)GlcNAc(b1-4)[Fuc(a1-6)]GlcNAc", "summary_of_the_method": "as §1"}, "[13]": {"target": "Gal(b1-3)GlcNAc(b1-2)Man(a1-3)[GlcNAc(b1-4)][Gal(b1-3)GlcNAc(b1-2)Man(a1-6)]Man(b1-4)GlcNAc(b1-4)GlcNAc", "summary_of_the_method": "as §1"}, "[14]": {"target": "Gal(b1-3)[Fuc(a1-4)]GlcNAc(b1-6)GalNAc", "summary_of_the_method": "as §1"}, "[15]": {"target": "Gal(b1-4)GalNAc(b1-3)[Fuc(a1-2)]Gal(b1-4)GlcNAc", "summary_of_the_method": "as §1"}, "Gal(b1-4)GlcNAc": {"target": "Gal(b1-4)GlcNAc", "summary_of_the_method": "as §1"}, "[16]": {"target": "Gal(b1-4)GlcNAc(b1-2)[Gal(b1-4)GlcNAc(b1-4)]Man(a1-3)[GlcNAc(b1-4)][Gal(b1-4)GlcNAc(b1-2)[Gal(b1-4)GlcNAc(b1-6)]Man(a1-6)]Man(b1-4)GlcNAc(b1-4)GlcNAc", "summary_of_the_method": "as §1"}, "[17]": {"target": "Gal(b1-4)GlcNAc(b1-3)Gal(b1-4)GlcNAc(b1-2)Man(a1-3)[Gal(b1-4)GlcNAc(b1-3)Gal(b1-4)GlcNAc(b1-2)Man(a1-6)]Man(b1-4)GlcNAc(b1-4)[Fuc(a1-6)]GlcNAc", "summary_of_the_method": "as §1"}, "[18]": {"target": "Gal(b1-4)GlcNAc(b1-3)Gal(b1-4)GlcNAc(b1-3)Gal(b1-4)GlcNAc(b1-2)Man(a1-3)[Gal(b1-4)GlcNAc(b1-3)Gal(b1-4)GlcNAc(b1-3)Gal(b1-4)GlcNAc(b1-2)Man(a1-6)]Man(b1-4)GlcNAc(b1-4)GlcNAc", "summary_of_the_method": "as §1"}, "[19]": {"target": "Gal(b1-4)GlcNAc(b1-3)Gal(b1-4)GlcNAc(b1-6)[Gal(b1-3)]GalNAc", "summary_of_the_method": "as §1"}, "Gal6S(b1-4)Glc": {"target": "Gal6S(b1-4)Glc", "summary_of_the_method": "as §1"}, "GalNAc(a1-3)GalNAc": {"target": "GalNAc(a1-3)GalNAc", "summary_of_the_method": "as §1"}, "GalNAc(b1-3)Gal": {"target": "GalNAc(b1-3)Gal", "summary_of_the_method": "as §1"}, "[20]": {"target": "GalNAc(b1-3)Gal(a1-4)Gal(b1-4)GlcNAc(b1-3)Gal(b1-4)Glc", "summary_of_the_method": "as §1"}, "GalNAc6S(b1-4)GlcNAc": {"target": "GalNAc6S(b1-4)GlcNAc", "summary_of_the_method": "as §1"}, "GlcA(b1-3)Gal": {"target": "GlcA(b1-3)Gal", "summary_of_the_method": "as §1"}, "[21]": {"target": "GlcNAc(b1-2)Man(a1-3)[GlcNAc(b1-2)Man(a1-6)]Man(b1-4)GlcNAc(b1-4)[Fuc(a1-6)]GlcNAc", "summary_of_the_method": "as §1"}, "[22]": {"target": "GlcNAc(b1-2)Man(a1-3)[GlcNAc(b1-4)][GlcNAc(b1-2)Man(a1-6)]Man(b1-4)GlcNAc(b1-4)[Fuc(a1-6)]GlcNAc", "summary_of_the_method": "as §1"}, "[23]": {"target": "GlcNAc(b1-3)Gal(b1-4)GlcNAc", "summary_of_the_method": "as §1"}},
  "note": "The full list was thinned out, with the strongest signals kept by preference.",
  "data": [
    {"binder": "Protein L(A-C2) (Finegoldia magna), Q51912 (protein) ADEPIDLEKLEEKRDKENVGNLPKFDNEVKDGSENPMAKYPDFDDEASTRFETENNEFEEKKVVSDNFFDQSEHPFVENKEETPETPETDSEEEVTIKANLIFANGSTQTAEFKGTFEKATSEAYAYADTLKKDNGEYTVDVADKGYTLNIKFAGKEKTPEEPKEEVTIKANLIYADGKTQTAEFKGTFEEATAEAYRYADALKKDNGEYTVDVADKGYTLNIKFAGKEKTPEEPKEEVTIKANLIYADGKTQTAEFKGTFEEATAEAYRYADLLAKENGKYTVDVADKGYTLNIKFAGKEKTPEEPKEEVTIKANLIYADGKTQTAEFKGTFAEATAEAYRYADLLAKENGKYTADLEDGGYTINIRFAGKKVDEKPEEKEQVTIKENIYFEDGTVQTATFKGTFAEATAEAYRYADLLSKEHGKYTADLEDGGYTINIRFAGKEEPEETPEKPEVQDGYASYEEAEAAAKEALKNDDVNKSYTIRQGADGRYYYVLSPVEAEEEKPEAQNGYATYEEAEAAAKKALENDPINKSYSIRQGADGRYYYVLSPVEAE", "values": [
      {"measurement": "glycan array binding signal (z-score)", "setting": "[1]", "value": -0.969},
      {"measurement": "glycan array binding signal (z-score)", "setting": "[2]", "value": -0.355},
      {"measurement": "glycan array binding signal (z-score)", "setting": "[3]", "value": 2.89},
      {"measurement": "glycan array binding signal (z-score)", "setting": "[4]", "value": 6.17},
      {"measurement": "glycan array binding signal (z-score)", "setting": "[5]", "value": -0.485},
      {"measurement": "glycan array binding signal (z-score)", "setting": "[6]", "value": 3.52},
      {"measurement": "glycan array binding signal (z-score)", "setting": "[7]", "value": 1.71},
      {"measurement": "glycan array binding signal (z-score)", "setting": "[8]", "value": 0.052},
      {"measurement": "glycan array binding signal (z-score)", "setting": "[9]", "value": -0.101},
      {"measurement": "glycan array binding signal (z-score)", "setting": "Fuc(a1-4)GlcNAc", "value": -0.933},
      {"measurement": "glycan array binding signal (z-score)", "setting": "[10]", "value": -0.284},
      {"measurement": "glycan array binding signal (z-score)", "setting": "[11]", "value": -0.164},
      {"measurement": "glycan array binding signal (z-score)", "setting": "[12]", "value": 0.716},
      {"measurement": "glycan array binding signal (z-score)", "setting": "[13]", "value": 0.568},
      {"measurement": "glycan array binding signal (z-score)", "setting": "[14]", "value": 3.16},
      {"measurement": "glycan array binding signal (z-score)", "setting": "[15]", "value": -0.365},
      {"measurement": "glycan array binding signal (z-score)", "setting": "Gal(b1-4)GlcNAc", "value": -0.975},
      {"measurement": "glycan array binding signal (z-score)", "setting": "[16]", "value": -0.468},
      {"measurement": "glycan array binding signal (z-score)", "setting": "[17]", "value": 0.357},
      {"measurement": "glycan array binding signal (z-score)", "setting": "[18]", "value": 3.21},
      {"measurement": "glycan array binding signal (z-score)", "setting": "[19]", "value": 3.67},
      {"measurement": "glycan array binding signal (z-score)", "setting": "Gal6S(b1-4)Glc", "value": -0.354},
      {"measurement": "glycan array binding signal (z-score)", "setting": "GalNAc(a1-3)GalNAc", "value": -0.445},
      {"measurement": "glycan array binding signal (z-score)", "setting": "GalNAc(b1-3)Gal", "value": -0.354},
      {"measurement": "glycan array binding signal (z-score)", "setting": "[20]", "value": 0.127},
      {"measurement": "glycan array binding signal (z-score)", "setting": "GalNAc6S(b1-4)GlcNAc", "value": -0.775},
      {"measurement": "glycan array binding signal (z-score)", "setting": "GlcA(b1-3)Gal", "value": -0.562},
      {"measurement": "glycan array binding signal (z-score)", "setting": "[21]", "value": 2.85},
      {"measurement": "glycan array binding signal (z-score)", "setting": "[22]", "value": -0.153},
      {"measurement": "glycan array binding signal (z-score)", "setting": "[23]", "value": -0.623}
    ]}
  ]
}
